SMILES strings stand for the structures. The whole screen tested about 310,000 compounds, of which about 14,000 (4.5%) showed an effect of 50% or more. Effects have a minus sign here. The full list was thinned out, with strong results kept by preference.
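Also: peak tail current of the secondary pulse compared with the same well before compound.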

In the test the target is human ether-à-go-go-related gene (hERG) potassium channel (human, UniProt Q12809). Briefly: primary screen, population patch clamp on CHO cells stably expressing hERG; higher = less effect of the substance.
Sequence of human ether-à-go-go-related gene (hERG) potassium channel (Q12809 whole entry, looked up): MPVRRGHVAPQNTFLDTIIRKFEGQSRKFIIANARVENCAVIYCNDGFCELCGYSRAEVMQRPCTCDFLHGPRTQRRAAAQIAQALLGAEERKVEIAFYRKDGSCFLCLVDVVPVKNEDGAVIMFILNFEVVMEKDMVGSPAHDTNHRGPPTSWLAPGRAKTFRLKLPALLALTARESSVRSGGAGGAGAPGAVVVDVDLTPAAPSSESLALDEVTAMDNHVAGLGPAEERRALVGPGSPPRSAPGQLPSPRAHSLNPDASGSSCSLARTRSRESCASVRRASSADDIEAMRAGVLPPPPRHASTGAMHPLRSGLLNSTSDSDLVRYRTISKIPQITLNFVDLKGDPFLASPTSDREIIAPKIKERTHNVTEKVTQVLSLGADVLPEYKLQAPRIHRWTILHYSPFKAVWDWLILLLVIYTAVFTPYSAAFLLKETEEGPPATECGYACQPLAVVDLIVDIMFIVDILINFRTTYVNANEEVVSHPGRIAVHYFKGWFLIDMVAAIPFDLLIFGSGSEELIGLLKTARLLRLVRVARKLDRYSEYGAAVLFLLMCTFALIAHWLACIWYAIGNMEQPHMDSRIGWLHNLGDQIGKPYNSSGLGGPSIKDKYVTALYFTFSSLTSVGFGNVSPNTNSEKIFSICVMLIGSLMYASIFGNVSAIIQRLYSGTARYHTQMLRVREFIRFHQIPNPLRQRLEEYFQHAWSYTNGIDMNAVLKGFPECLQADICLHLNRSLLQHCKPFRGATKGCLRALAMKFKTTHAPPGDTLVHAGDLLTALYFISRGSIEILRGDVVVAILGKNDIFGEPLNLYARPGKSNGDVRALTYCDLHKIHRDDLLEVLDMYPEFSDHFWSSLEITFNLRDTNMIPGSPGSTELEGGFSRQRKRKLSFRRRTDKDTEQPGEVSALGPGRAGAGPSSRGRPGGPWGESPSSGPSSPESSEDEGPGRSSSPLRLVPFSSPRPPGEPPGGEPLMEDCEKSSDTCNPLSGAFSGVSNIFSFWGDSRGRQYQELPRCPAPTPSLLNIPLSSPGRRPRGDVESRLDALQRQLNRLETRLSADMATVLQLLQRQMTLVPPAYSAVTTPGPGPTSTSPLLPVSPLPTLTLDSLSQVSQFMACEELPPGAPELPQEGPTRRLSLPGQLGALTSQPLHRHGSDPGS
`COc1ccc(C(=O)NC(=S)Nc2ccc(N3CCN(C(C)=O)CC3)cc2)cc1[N+](=O)[O-]`: the “hERG current change (%, negative = inhibition) at 10uM” value is listed as -2.14%. The value for `COc1ccc(C(CNC(=O)c2cc3c(s2)CCCC3)N2CCOCC2)cc1` (stereo not drawn) was -23.5%; that for `Cc1ccc(SC[C@H](c2ccccc2)N2CCN(CCc3ccccc3)CCC2=O)cc1` was -74.7%; that for `O=C(COC(=O)CN1C(=O)C2CC=CCC2C1=O)Nc1cc(C(F)(F)F)ccc1N1CCOCC1` (stereo not drawn) was -26.8%.

In the case of `COc1ccc(CCN2CC(C(=O)NCCCn3nc(C)cc3C)CCC2=O)cc1` (stereo not drawn), the “hERG current change (%, negative = inhibition) at 10uM” value is on record as -23.3%. Next, `O=C(NC1CCCCC1)c1cc2ccccc2cc1O`: -12.7%; `O=C(NC(=S)N1CCOCC1)c1ccccc1Cl`: 12.7%. In the case of `CCS(=O)(=O)c1nc(S(=O)(=O)c2ccc(Cl)cc2)c(N2CCCC2)s1`, the “hERG current change (%, negative = inhibition) at 10uM” value is 10.5%. Next, `c1ccc(-c2nnc(SCc3nc4ccccc4[nH]3)n2Cc2ccco2)nc1`: -8.18%; `CCCCN(C)CCN1C(=O)C2C(C(=O)Nc3cccc(OC)c3)C3C=CC2(O3)C1C(=O)NC1CCCCC1C` (stereo not drawn): -14.7%. The value for `O=C(C1COc2ccccc2O1)N1CCN(c2nc3ccccc3s2)CC1` (stereo not drawn) was -27.9%; that for `O=C(Nc1ccccc1Cl)C1CCN(S(=O)(=O)c2cccc3nonc23)CC1` was 16%; that for `Cc1ccc(S(=O)(=O)N2c3ccccc3CC2C)cc1` (stereo not drawn) was 13.4%. In the case of `CCN(CCNC(=O)C1CCN(S(C)(=O)=O)CC1)c1ccccc1`, the “hERG current change (%, negative = inhibition) at 10uM” value is on record as -1.8%. Consider `O=[N+]([O-])c1cccc(OCC(O)CN2CCN(S(=O)(=O)c3cc(Cl)ccc3Cl)CC2)c1` (stereo not drawn), for which the “hERG current change (%, negative = inhibition) at 10uM” value is -31.3%. The value for `COc1ccccc1C(=O)Nc1ccnn1C1CCN(CCCC2CCCC2)CC1` was -85.1%; that for `COc1cccc(CNCCc2c[nH]c3ccccc23)c1OCc1ccccc1F.Cl` was -55.8%. The value for `CCN(CC)c1ccc(NC(=O)c2ccccc2F)cc1` was -9.39%. Next, `COc1cccc(C2CC(c3ccccc3)Nc3nc(N)nn32)c1` (stereo not drawn): -7.93%; `Cc1oc2cc3oc(=O)c(CCC(=O)N4C[C@H]5C[C@@H](C4)c4cccc(=O)n4C5)c(C)c3cc2c1C`: -54%. Consider `COc1ccc(N2CCN(CCCNC(=O)c3cc4sccc4n3C)CC2)cc1`, for which the “hERG current change (%, negative = inhibition) at 10uM” value is listed as -70.7%. Consider `O=C(Nc1cccc(S(=O)(=O)N2CCCC2)c1)c1ccc2ccccc2n1`, for which the “hERG current change (%, negative = inhibition) at 10uM” value was 20.9%. Regarding `COc1ccc(NC(=O)c2ccccc2[N+](=O)[O-])cc1`, the “hERG current change (%, negative = inhibition) at 10uM” value is on record as 9.48%. The value for `Cn1c(-c2ccc3c(c2)OCO3)cnc1NCc1cccc(O)c1.O=C(O)C(=O)O` was -23.1%; that for `COc1ccc(NC(=S)NCc2ccc3c(c2)cc(C)n3C)cc1` was 5.5%. Next, `CCOC(=O)c1cc(-c2nnc(SCC(=O)Nc3ccc(F)cc3)o2)c(C)nc1C`: 7.9%; `Cn1c(SCC(=O)c2ccccc2)nnc1-c1ccco1`: -39.5%. As to `CCOCCCn1c(SCC(=O)Nc2ccc(NC(C)=O)cc2)nc2ccccc2c1=O`, the “hERG current change (%, negative = inhibition) at 10uM” value is on record as 7.29%. Next, `CC(=O)Nc1ccc(N=Nc2ccccc2)cc1`: 8.44%; `CSc1ccc(CN2CCN(C3CCCC3)C(CCO)C2)cc1` (stereo not drawn): -53.8%; `CCOC(=O)CNC(=O)N(CCOC)CC1CCCN(C2Cc3ccccc3C2)C1` (stereo not drawn): -28.5%.

Take `CCOc1ccc(NC(=S)N2CCN(S(=O)(=O)c3ccccc3)CC2)cc1`: the “hERG current change (%, negative = inhibition) at 10uM” value turned out to be -31.6%.

Regarding `CC(C)OCCCNC(=O)c1cc(-c2cccnc2)nc2ccccc12`, the “hERG current change (%, negative = inhibition) at 10uM” value was -21.4%. As for `COc1ccc(CCC(C)N2CCOCC2)cc1` (stereo not drawn), the “hERG current change (%, negative = inhibition) at 10uM” value was determined as 2.71%. The value for `COC(=O)C1=C(N)Oc2c(oc(CO)cc2=O)C1c1ccc(F)cc1` (stereo not drawn) was -7.85%; that for `Cc1nnc(SCC(=O)Nc2cccc(N)c2)n1-c1ccccc1` was -10.1%; that for `O=C(C1=C[C@H](C2CCCCC2)C[C@H](OCc2ccc(CO)cc2)O1)N1CCN(Cc2ccccc2)CC1` was -67.6%. The value for `Cn1cnnc1SCC(=O)Nc1ccccc1Sc1ccccc1` was -16.7%; that for `O=C(C1CCCC1)N1CCCC(Nc2ccc(F)cc2)C1` (stereo not drawn) was -37.2%; that for `COc1cc(C(=O)N[C@@H](Cc2c[nH]c3ccccc23)C(=O)O)cc(OC)c1OC` was -53.1%.

In the case of `O=[N+]([O-])c1ccc(C[n+]2cccc3ccc4cccnc4c32)cc1.[Br-]`, the “hERG current change (%, negative = inhibition) at 10uM” value is reported as -62.6%.

As for `CCN1CCN(c2nc3ccccn3c(=O)c2/C=C(\C#N)S(=O)(=O)c2ccccc2)CC1`, the “hERG current change (%, negative = inhibition) at 10uM” value is -42.3%.

For the origin of these results see paper PMC4336329 (PLoS ONE, 2015).
